Assay results as given in PubChem BioAssay (NCI).
Compounds without any hit were thinned out: in the full panel of roughly 83,000, 20% have a hit.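 Single-dose data. Exposure time 48 hours. Values below 10 considered active.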 Values without a mark were called inactive. Calls of active or inactive are those of the source.

System: HL-60(TB) leukemia
Assay: NCI-60 one-dose screen, 48 h (100 = growth as untreated, 0 = no growth, -100 = all killed)
Conditions: 10 µM unless noted

With `COc1ccccc1N(C(C)=O)C1=C(Cl)C(=O)c2ccccc2C1=O` the growth was -27.5% (active).
In the case of `O=C(/C(=C/c1ccccc1)CN1CCCCC1)c1ccccc1`, the growth is reported as -16.4% (active).
With `O=C(C[Si](CC(=O)c1cccc(C(F)(F)F)c1)CC(=O)c1cccc(C(F)(F)F)c1)c1cccc(C(F)(F)F)c1` the growth was -40.8% (active).

Point of comparison: `C=C(C)[C@@H]1CC[C@]2(C(=O)NC3CCCCC3)CC[C@]3(C)[C@H](CC[C@@H]4[C@@]5(C)CCC(=O)C(C)(C)[C@@H]5CC[C@]43C)[C@@H]12`, growth 76.6%. Against it:
- Cc1ccccc1COc1ccc(-c2ccnn2-c2ccc(Cl)cc2)cc1 — lower, 13.3%
- C[C@H]1Oc2cc(cnc2N)-c2c(nn(C)c2C#N)CN(C)C(=O)c2ccc(F)cc21 — higher, 77%
- Nc1nc2ncc(CNc3ccc(C(=O)N[C@@H](CCc4nn[nH]n4)C(=O)O)cc3)nc2c(=O)[nH]1 — higher, 109%
- Cc1cc(Nc2c3ccccc3nc3ccccc23)ccc1NS(C)(=O)=O — lower, 32.2%
- O=C(NCO)c1ccccc1 — higher, 94.4%
- Cc1cc(N/N=C/c2nc(-c3ccc(Br)cc3)oc2C)c2cc(Br)ccc2n1 — lower, 18.9%
- O=C(NCCNc1cc(-c2cn(-c3ccccc3)nc2-c2cccc(O)c2)ccn1)Nc1ccccc1 — lower, 29.9%
- COc1ccc(CNc2ccc3nc(NC(=O)CN4CCCCCC4)sc3c2)cc1 — lower, 47.4%
- C=C1C(=O)O[C@H]2[C@H]1CC/C(COC(=O)/C=C\C(=O)O)=C\CC[C@@]1(C)O[C@@H]21 — higher, 105%
